Source: PubChem (National Center for Advancing Translational Sciences (NCATS))
HP1b binding inh: blocks HP1-beta chromodomain binding to methylated histone tails | AlphaScreen HP1-beta / biotin-H3K9me3 peptide binding | Potency, µM (highest dose often 114 µM), for inactives: at the top dose activity change, negative = inhibition, usual class: inhibitors | 390,000 tested, 0.56% active | P83916; also: nearly all actives have a fitted effect of over 70% in size
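Compound inhibition of the preformed complex between 50 nM HP1-beta and 50 nM biotinylated H3K9me3 peptide was read by AlphaScreen. Buffer was PBS pH 7.4 with 0.01% Tween-20. Incubations ran 30 min at room temperature, with 10 ug/mL donor/acceptor beads.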
BAZ2B inh: inhibitors of human BAZ2B bromodomain. Q9UIF8. AlphaScreen BAZ2B-H3K14Ac peptide displacement. Potency, µM (series often up to 114 µM), for inactives: top-dose activity change, negative = inhibition, actives largely listed as inhibitors. 360,000 tested, 4.4% active; also: % is scaled to controls: 0 for no effect and ±100 for the full control effect; nearly all actives have a fitted effect of over 60% in size
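AlphaScreen displacement: compounds (up to 110uM) incubated 30 min at room temperature with a preformed 50 nM BAZ2B/50 nM biotinylated H3K14Ac peptide complex in PBS pH 7.4 with Tween-20. Donor and acceptor beads at 10 ug/mL final added, 20 min light-protected before reading.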
JMJD2A Tudor: blocks the human JMJD2A Tudor domain. Potency, µM (series often up to 114 µM), for inactives: top-dose activity change, negative = inhibition, hits mostly inhibitors. AID 504339. AlphaScreen JMJD2A-Tudor / H3K4me3 peptide binding. 390,000 tested, 4.4% active; also: % is scaled to controls: 0 for no effect and ±100 for the full control effect; nearly all actives have a fitted effect of over 50% in size
L3MBTL1 inh: L3MBTL1 (human) inhibition. 230,000 tested, 0.66% active. Q9Y468. Potency, µM (titrated, usually from 57.1 µM), without a hit: at the highest dose activity, negative = inhibition, hits mostly inhibitors. AlphaScreen L3MBTL1–H3K9me1 peptide binding; also: % is scaled to controls: 0 for no effect and ±100 for the full control effect; nearly all actives have a fitted effect of over 60% in size
Target sequence (Q9Y468 whole entry, looked up): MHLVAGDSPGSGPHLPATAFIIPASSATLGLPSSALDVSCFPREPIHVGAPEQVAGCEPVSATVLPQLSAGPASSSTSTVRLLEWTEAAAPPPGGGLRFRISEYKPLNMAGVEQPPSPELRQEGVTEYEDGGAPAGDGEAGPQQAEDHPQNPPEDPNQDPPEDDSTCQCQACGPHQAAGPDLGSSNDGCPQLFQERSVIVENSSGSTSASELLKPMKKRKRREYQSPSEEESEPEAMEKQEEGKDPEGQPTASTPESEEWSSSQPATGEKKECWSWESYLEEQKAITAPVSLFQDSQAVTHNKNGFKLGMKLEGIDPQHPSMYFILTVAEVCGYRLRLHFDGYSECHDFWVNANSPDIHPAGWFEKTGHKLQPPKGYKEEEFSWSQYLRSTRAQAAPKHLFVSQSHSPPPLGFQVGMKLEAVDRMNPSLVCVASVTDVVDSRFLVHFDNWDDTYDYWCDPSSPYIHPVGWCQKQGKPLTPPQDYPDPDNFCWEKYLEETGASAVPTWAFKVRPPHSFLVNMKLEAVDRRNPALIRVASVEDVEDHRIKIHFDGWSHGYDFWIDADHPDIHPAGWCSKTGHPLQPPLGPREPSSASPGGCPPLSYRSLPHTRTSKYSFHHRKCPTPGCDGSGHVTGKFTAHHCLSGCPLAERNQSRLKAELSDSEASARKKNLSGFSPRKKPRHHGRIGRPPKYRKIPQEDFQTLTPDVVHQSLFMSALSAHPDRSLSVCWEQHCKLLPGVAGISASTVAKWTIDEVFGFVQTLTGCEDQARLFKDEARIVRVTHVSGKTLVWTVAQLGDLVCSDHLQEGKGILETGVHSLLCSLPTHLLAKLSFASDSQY
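Displacement of a biotinylated histone H3(1-15) peptide monomethylated at Lys9 (75 nM) from L3MBTL1 (50 nM) was measured by AlphaScreen after a 30 min room-temperature compound incubation; cefsulodin titration served as intraplate control.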
GLS inhibitor: inhibitors of human glutaminase (GLS). O94925. GLS enzymatic activity, qHTS titration. Potency, µM (series often up to 45.5 µM), inactives show at the highest dose activity change, negative = inhibition, most hits filed as inhibitors. 410,000 tested, 0.21% active; also: % is scaled to controls: 0 for no effect and ±100 for the full control effect
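Read-out is an Amplex red fluorescence increase coupled through glutamate oxidase and HRP, measured before and after 30 min room-temperature incubation. hKGA is in 45 mM KH2PO4 (pH 8.2) with 0.02% Tween-20; glutamine added as 1mM solution.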
G9a inh: blocks human histone lysine methyltransferase G9a | 350,000 tested, 8.8% active | Potency, µM (doses to about 102 µM), without a hit: top-dose activity, negative = inhibition, hits mostly inhibitors | G9a H3K9 monomethylation, AlphaScreen, 2 h; also: % is scaled to controls: 0 for no effect and ±100 for the full control effect; nearly all actives have a fitted effect of over 75% in size
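G9a (20 nM) was preincubated 15 min with compound, then reacted 2 h at room temperature with 500 nM biotin-H3K9 peptide and 20 µM SAM. Monomethyl-H3K9 detected by AlphaScreen using anti-H3K9me1 antibody.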
* = called active by the depositor; u = inconclusive; x = no result shown; [ ] = dose if it differs, or a comment. Rows were chosen to be rich in hits. Some 10% of all compounds tested hit in one or more screens of this group. Calls follow the shape of the dose curve; as a rule, active = well fitted curve in the direction sought with a large enough effect; inconclusive = small, poorly fitted or top-dose-only effect, or another doubt; inactive = no such curve, though single readings can be large; an effect the other way counts as inactive or inconclusive. Potency is read from the fitted curve at half-maximal effect.

SMILES	HP1b binding inh	BAZ2B inh	JMJD2A Tudor	L3MBTL1 inh	GLS inhibitor	G9a inh
Fc1ccc(CN2CCN(c3ncccn3)CC2)c(F)c1	-23.6%	3.6%	17.8µM*	-1.0%	0.7%	x
COc1ccc(Oc2ncc3nc(-c4cccc(C#N)c4)c(=O)n(CCC#N)c3n2)cc1	x	x	x	x	x	6.5%[0.501 µM]
CCOC(=O)c1sc(=S)sc1SCc1cccc(C(F)(F)F)c1	-15.7%	-35.4%	-28.3%	x	3.2%	31.6µM*
CCN1CCN(Cc2ccc(NC(=O)c3ccc(C)c(NC(=O)C(=O)c4c[nH]c5ccccc45)c3)cc2C(F)(F)F)CC1	u	12.6µM*	39.8µM*	-16.2%	0.8%	50.1µM*
O=C(Cc1ccccc1)Nc1cccc([N+](=O)[O-])c1	65.1%	-1.5%	-6.2%	x	-1.2%	u
O=C(NCCS(=O)(=O)N1CCN(c2ccccc2F)CC1)C(c1ccccc1)c1ccccc1	21.9%[57 µM]	3.5%	-0.6%	x	6.0%	-4.6%[59 µM]
CCC12CN3CC(C)(CN(C1)C3c1ccc(O)cc1O)C2=O (stereo not given)	12.9%	-15.6%	-12.6%	x	-1.3%	u
Cc1ccc(-c2csc(N3CCN(c4cc5c(cc4Cl)nc(-c4ccncc4)n5CCN4CCCCC4)CC3)n2)cc1	-4.9%	u	u	-10.5%	-25.5%	22.4µM*
CC(=O)N1CCc2cc(S(=O)(=O)NC(Cc3ccccc3)C(=O)Nc3cccc(C)c3)ccc21 (stereo not given)	21.3%	x	-19.3%	x	4.7%	u
C=CCOc1ccc(CN(C)CC(O)COc2cccc3ccccc23)cc1 (stereo not given)	35.5µM*	50.1µM*	0.708µM*	x	0.0%	39.8µM*
CCCCCCCCCCCCCCCCN	x	x	x	x	6.3%	-4.4%[12.7 µM]
Cc1cc(C)cc(NC(=S)N(CCN2CCCCC2)Cc2ccco2)c1	-9.0%	u	u	x	1.7%	-39.7%[59 µM]
O=C(OCC(=O)N1CCCC1=O)c1nc(Cl)c(Cl)c(Cl)c1Cl	-2.1%	70.8µM*	u	x	u	x
CCCN(Cc1cccs1)C(=O)Nc1cc(Cl)ccc1C	62.8%	0.1%	-0.7%	x	-1.0%	-11.1%[59 µM]
CCCC1CCC(=NNS(=O)(=O)c2ccc(C)c([N+](=O)[O-])c2)CC1 (stereo not given)	22.9%	-5.8%	-33.0%[57.1 µM]	1.1%	-5.3%	7.08µM*
CN1CCC(N(C)CC(O)c2ccccc2)CC1 (stereo not given)	-7.9%	50.1µM*	3.55µM*	-4.6%	3.5%	8.91µM*
CCOc1ccccc1NC(=O)c1cc2c(=O)[nH]c3ccccc3c2s1	28.6%	x	-6.7%	x	-2.5%	-6.2%[59 µM]
CC(=O)NNc1cc(N2CCOCC2)nc(N2CCOCC2)n1	26.8%	4.8%	-29.9%	x	0.9%	44.7µM*
COc1cc2c(cc1OC)CN(CC(=O)NC(=O)NCc1ccccc1)CC2	33.8%	-14.7%	-17.1%	7.2%	-13.2%	56.2µM*
COc1ccc(CCNC(=S)NC2CCN(Cc3ccccc3)CC2)cc1	-0.9%	-19.6%	-17.4%	x	-6.4%	25.1µM*
Cc1ccc2nc3c(nc2c1C)C(O)=C3O	u	-3.4%	-18.1%	x	u	12.6µM*
COc1cc2c(cc1OC)CN(CCC(=O)c1ccc(Br)cc1)CC2	-13.2%	-23.5%	u	-4.0%	u	14.1µM*
O=C(COc1ccccc1Cl)OCc1cc(=O)n2nc(C3CCCCC3)sc2n1	25.5%	-10.5%	-7.0%	x	4.2%	7.9%[59 µM]
CCCc1c(O)nc(SCCN(CC)CC)[nH]c1=O	28.6%	-24.6%	-22.1%	x	34.6%	7.5%[12.7 µM]
COc1cccc2c1C(=O)c1c(O)c3c(c(O)c1C2=O)C[C@@](O)(C(=O)CO)C[C@@H]3O[C@H]1C[C@H](N)[C@@H](O)[C@H](C)O1	u	x	u	x	-5.5%	x
SMILES	HP1b binding inh	BAZ2B inh	JMJD2A Tudor	L3MBTL1 inh	GLS inhibitor	G9a inh
N=C1N(/N=C/c2ccccc2)C(=Nc2ccccc2)C(=S)N1c1ccccc1	29.6%	u	0.0%	-2.3%	x	10µM*
Cc1ccn2c(NCc3ccccc3)c(-c3cccs3)nc2c1	-1.7%	u	u	-8.6%	8.5%	-47.3%
Cc1ccc(N2CC(NC(=O)C3CC3)CC2=O)cc1C (stereo not given)	-1.8%	-0.2%	-12.3%	x	-3.4%	-5.4%[59 µM]
CCCCN(CC)C(=O)CSc1nc2c(sc3ccccc32)c(=O)n1CCc1ccccc1	51.9%	0.2%	-7.3%	x	-11.6%	2.5%[59 µM]
CCCCOC(=O)Nc1ccc(N2CCOCC2)cc1	7.9%	-7.6%	-21.6%	-20.6%	33.8%	7.08µM*
Cc1ccc(-c2nnc(N(C)C(=O)C3CCCO3)s2)cn1 (stereo not given)	39.8%	u	-13.2%	-2.3%	-5.6%	44.7µM*
O=S(=O)(NCCc1nnc2ccc(SCc3cccc(Cl)c3)nn12)c1ccccc1	38.9%	-34.9%	-5.5%	x	-0.1%	-31.4%[59 µM]
COc1ccc(-c2csc(NC(=O)C3CCCO3)n2)cc1 (stereo not given)	13.0%	u	u	-3.1%	-1.0%	12.6µM*
CC(C)=NNc1nc(-c2ccccc2)c(C)s1	u	x	-34.7%	x	-5.1%	31.6µM*
Cc1ccc(-n2nc(CO)c(C(=O)NCCc3ccccc3)n2)cc1C	-12.6%	-4.0%	-21.7%	x	-10.8%	-0.8%[59 µM]
c1ccc(-c2cc(-c3ccc(N4CCOCC4)cc3)nc3ccccc23)cc1	141.1%	27.2%	57.0%	66.6%	2.9%	35.4%[59 µM]
COc1ccc(C(=O)COC(=O)C2CC3CCCC(C2)C3=O)cc1Br (stereo not given)	37.7%	-3.9%	-4.8%	-3.9%	-14.8%	12.1%[0.501 µM]
CCOc1ccc(C(=O)Nc2ccc(-c3cc4ccccc4oc3=O)cc2)cc1Br	20.1%	5.7%	-8.5%	x	-3.0%	12.5%[59 µM]
COc1ccccc1NC(=O)C1CCN(C(=O)c2sc3nc[nH]c(=O)c3c2C)CC1	23.9%[57 µM]	8.0%	-6.8%	x	-6.7%	22.5%[59 µM]
Cn1c(/N=C/c2cccs2)nc2ccccc21	-4.7%	-12.1%	-22.6%	1.7%	14.7%	1.6%[12.7 µM]
COCCCn1c(=O)/c(=C\c2cccc(OC)c2OC)s/c1=C(/C#N)C(=O)Nc1ccc(C(=O)O)cc1	6.4%	44.7µM*	-8.8%[11.4 µM]	-11.4%	-1.5%	-20.6%[59 µM]
CCOC(=O)c1c(C)oc2c1cc(NS(=O)(=O)c1ccc(C(=O)O)cc1)c1ccccc12	-22.2%	-29.0%	-21.2%	x	-12.9%	35.5µM*
CCN(C(=O)CCc1nc(-c2ccc(C)cc2)no1)c1cccc(C(F)(F)F)c1	57.6%	37.4%	15.1%	x	2.1%	48.0%[59 µM]
CN(C(=O)c1cccnc1)c1nnc(-c2ccccn2)s1	18.7%	56.2µM*	-13.6%	x	-2.0%	u
S=C(NC1CC1)NC1CCCc2ccccc21 (stereo not given)	28.1%	56.2µM*	u	x	-0.7%	12.9%[59 µM]
C=CCn1c(CCC(O)CCCCC)n[nH]c1=S (stereo not given)	2.9%	3.6%	17.8µM*	7.1%	-16.2%	7.08µM*
CCCCNC(=O)CCn1c(=O)c2cccn2c2cccnc21	35.8%	-33.6%	4.8%	x	-0.2%	40.4%[59 µM]
